# Compound activity as filed in PubChem BioAssay.
# Lamin A splicing: qHTS Assay for Modulators of Lamin A Splicing; Potency, µM (series often up to 46.1 µM), for inactives: at the highest dose ratio change, negative = inhibition, actives largely listed as inhibitors; 0.01% of 200,000 active; AID 1487, 2009; HeLa LMNA splicing GFP/RFP minigene ratio, 48 h; active means well fitted inhibition curve with a large enough effect in the signal ratio, with a control signal flat, not every such curve was filed as active; inconclusive means small, poorly fitted or top-dose-only effect, or effect the other way, or a change in a side signal; the % refers to the signal ratio; further: potency means the concentration at half of the fitted maximal effect
#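 S3 HeLa stable clones carrying a lamin A-EGFP splicing minigene plus DsRed2 were seeded at 600 cells/well in Opti-MEM with 2% FBS, pin-dosed and incubated 48 h at 37°C. Acumen cytometry (488 nm) gave the GFP/RFP total-intensity ratio.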
# HPGD block: qHTS Assay for Inhibitors of HPGD (15-Hydroxyprostaglandin Dehydrogenase); Potency, µM, for the others: top-dose activity change, negative = inhibition, actives largely listed as inhibitors; AID 894, 2007; 4.3% of 150,000 active; purified HPGD, NADH fluorescence kinetic, PGE2 substrate; 15-hydroxyprostaglandin dehydrogenase [NAD(+)] (Homo sapiens), P15428; further: potency means the concentration at half of the fitted maximal effect
# Target sequence (P15428 whole entry, looked up): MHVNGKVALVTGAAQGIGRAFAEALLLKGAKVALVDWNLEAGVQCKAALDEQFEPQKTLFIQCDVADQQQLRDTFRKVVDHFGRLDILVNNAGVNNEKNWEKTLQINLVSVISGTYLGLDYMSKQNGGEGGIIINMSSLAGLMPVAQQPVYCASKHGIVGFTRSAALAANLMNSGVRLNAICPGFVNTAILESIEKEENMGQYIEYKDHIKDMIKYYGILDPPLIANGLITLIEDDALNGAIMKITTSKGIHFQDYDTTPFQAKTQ
#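 NADH formation kinetics: reaction with 30 uM PGE2 and 1 mM NAD+ (final), 20 nM enzyme, Tris-HCl pH 8 with Tween 20, after 15 min compound preincubation at room temperature. Fluorescence change, last versus first of five reads.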
# PNC inhibitor: High Content Assay for Compounds that inhibit the Assembly of the Perinucleolar Compartment; PC3M PTB-GFP, PNC prevalence imaging, 16 h; stronger effect = lower value; activity change (PNC), negative = inhibition, % at 10 µM; 3.1% of 140,000 active;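 active means readout at or below -70, meaning at least 70% loss of cells showing the perinucleolar compartment, a nuclear body marking cancer cells; inconclusive means readout between -30 and a set limit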;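 further: plate controls were DMSO wells for no effect and camptothecin positive control wells for full effect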
#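 Read-out is percentage of cells bearing a perinucleolar compartment, from automated 20x imaging of fixed, Hoechst-stained PC3M PTB-GFP cells. Cells were seeded 4 h, then exposed 16 h to compound (23 nl of library stock) in duplicate plates.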
# KinaseGlo FLuc: Counterscreen for Luciferase (Kinase-Glo TM) Inhibition; Luciferin 4-monooxygenase (Photuris pensylvanica), Q27757; Kinase-Glo luciferase, ATP luminescence, 8 min; Potency, µM (top dose mostly 38.3 µM), for the others: at the top dose activity change, negative = inhibition, hits mostly inhibitors; 0.28% of 200,000 active; active means well fitted inhibition curve with a large enough effect; inconclusive means small, poorly fitted or top-dose-only effect; further: potency means the concentration at half of the fitted maximal effect; nearly all actives have a fitted effect of over 60% in size
#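 Kinase-Glo luciferase light output from ATP and luciferin was measured with 10 uM ATP, within the enzyme's linear range. Buffer: 50 mM imidazole pH 7.2, 50 mM KCl, 7 mM MgCl2, 0.01% Tween 20, 0.05% BSA; luminescence read after 8 min at ambient temperature.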
# IMPase cell inh: qHTS Assay for Identifying the Cell-Membrane Permeable IMPase Inhibitors; inhibition (IP1 accumulation), % at 46.1 µM; CHO-M1 cells, IP1 accumulation, HTRF TR-FRET ratio; 120,000 tested, under 10 active; active means well fitted curve in the direction sought with a large enough effect in the signal ratio, not every such curve was filed as active; inconclusive means small, poorly fitted or top-dose-only effect, or a change in a side signal; inactive means no such curve, though single readings can be large or run the other way; the % refers to the signal ratio;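 further: cells stimulated with carbachol in lithium chloride buffer; plate controls were DMSO basal wells for no effect and reference inhibitor wells for full effect; higher means more IMPase inhibition seen as more IP1 and lower FRET ratio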
# Target sequence (P97697 whole entry, looked up): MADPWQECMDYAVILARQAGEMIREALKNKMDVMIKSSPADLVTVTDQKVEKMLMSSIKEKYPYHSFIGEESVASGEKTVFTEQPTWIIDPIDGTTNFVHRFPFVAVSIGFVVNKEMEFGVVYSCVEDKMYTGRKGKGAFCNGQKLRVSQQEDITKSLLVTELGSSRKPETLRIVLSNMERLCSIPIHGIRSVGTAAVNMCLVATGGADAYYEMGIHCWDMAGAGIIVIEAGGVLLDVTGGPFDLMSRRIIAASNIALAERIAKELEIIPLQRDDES
#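 Seeded CHO-M1 cells were dosed with compound at up to 46 uM, stimulated with carbachol for 30 min, then lysed in IP-One detection reagents. Higher IP1 lowers the TR-FRET signal.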
# ALDH1A1 block: qHTS Assay for Inhibitors of Aldehyde Dehydrogenase 1 (ALDH1A1); Aldehyde dehydrogenase 1A1 (Homo sapiens), P00352; Purified ALDH1A1, NADH fluorescence, propionaldehyde substrate; Potency, µM (doses to about 75.3 µM), inactives show top-dose activity, negative = inhibition, usual class: inhibitors; 7.3% of 220,000 active; AID 1030, 2008;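 further: potency means the concentration at half of the fitted maximal effect; plate controls were no enzyme wells and a reference inhibitor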
# * = called active by the depositor; ? = inconclusive; . = no result shown; [ ] = remark or other dose. Compounds with a hit are over-represented: about 10% of the library has one in this group of screens. Unless noted, the call rests on the fitted dose curve; in most records, active means well fitted inhibition curve with a large enough effect (not every such curve was filed as active); inconclusive means small, poorly fitted or top-dose-only effect, or another doubt; inactive means no such curve, though single readings can be large or run the other way. Unless noted, on the % scale 0 is the no-effect control and ±100 the full control effect.
SMILES,Lamin A splicing,HPGD block,PNC inhibitor,KinaseGlo FLuc,IMPase cell inh,ALDH1A1 block
NC(=O)CCCCC(N)=O,.,-17%,.,.,.,-7%
NC(=O)c1c(NC(=O)c2cccs2)sc2c1CCCCCC2,?,?,-28,-1%,1,?
COc1ccc(OC)c(NS(=O)(=O)c2ccc(N3CCCC3=O)cc2)c1,?,-13%,-83*,5%,7,-13%
CCOCCCNc1nc(C)nc2c1nnn2Cc1c(F)cccc1Cl,4%[46 µM],.,.,-2%,.,8.9µM*
Cc1cc2c(nc1C)CCCN2CC(O)CN1CCCc2nc(C)c(C)cc21,.,.,.,.,.,11%[13.5 µM]
N#Cc1c(/N=C/c2cccs2)sc2c1CCCCC2,9%,?,?,?,-14,?
CCCCCCCCCCCCCCCCOCC(COP(=O)([O-])OCC[N+](C)(C)C)OC (stereo not given),.,-4%,.,-2%,.,4%
O=C(c1ccccc1F)N1CCN(c2ccc([N+](=O)[O-])c(N3CCOCC3)c2)CC1,.,.,.,-5%,.,0.71µM*
CCCCN(CC)CCCNC(=O)c1c(C)oc2ncnc(N3CCOCC3)c12,5%[46 µM],.,.,.,.,.
Cc1[nH]n(C(N)=S)c(=O)c1N=Nc1ccc2ccccc2c1,?,.,.,1%,.,7.9µM*
c1ccc(-c2nccc(-c3ccco3)n2)nc1,-5%[46 µM],.,.,-7%,.,?
O=C(COC(=O)c1ccc(CO)cc1)NCc1cccs1,8%,32µM*,17,-1%,.,5%
COc1ccc2c(c1OC)C(=O)OC2Nn1cncn1 (stereo not given),13%,-26%,-94*,-2%,3,?
Cc1ccc(N2C(=O)CC(Sc3ccccc3C(=O)O)C2=O)cc1 (stereo not given),-5%,-6%,17,7%,.,0.71µM*
COc1cccc(Cn2c(=O)c(-c3cccs3)nc3cnc(N(C)C)nc32)c1,16%,.,.,.,.,?
COc1ccc(/C=N/Nc2nc(NCc3ccco3)nc(Nc3ccc(OC)cc3)n2)cc1,-5%,-27%,14,-1%,.,11µM*
COc1ccc(S(=O)(=O)N2CCC(C(=O)NCc3cccc(OC)c3)CC2)cc1,9%,-11%,7,0%,1,-15%
COc1cc(OC)c(NC(=O)c2sc3nc4n(c(=O)c3c2C)CCCC4)cc1Cl,-28%[46 µM],.,.,.,.,.
CCCCNC(=O)CSc1cc(=O)n(C)c2ccccc12,9%,14µM*,11,0%,-5,-9%
CC(=O)c1c(C)nc(-c2ccc(Cl)cc2)nc1N=CN(C)C,-8%,?,-8,-2%,-5,?
Cc1ccc(CN(CC(=O)N/N=C/c2ccccc2[N+](=O)[O-])S(=O)(=O)c2ccc(C)cc2)cc1,-10%,-18%,18,-3%,3,?
O=C1OC(=O)c2ccccc21,.,-5%,.,.,.,-14%
Cc1ccc(S(=O)(=O)NCC(=O)N(CC(=O)NCC2CCCO2)Cc2ccco2)cc1 (stereo not given),-1%[46 µM],.,.,0%,.,18µM*
CCOc1ccc(C(C)=O)cc1COC(=O)c1cccnc1SC,?,.,.,2%,.,25µM*
Cc1cc(O)cc(O)c1C(=O)OC1(C)C(=O)C=C2C=C(/C=C/CO)OC=C2C1=O (stereo not given),.,-10%,.,-1%,.,22µM*
N/C(COc1ncn(-c2ccccc2)n1)=N\S(=O)(=O)c1ccc(Cl)cc1Cl,-4%[46 µM],.,.,4%,.,4%
COCCn1c(=O)c(-c2cccs2)nc2cnc(N(C)C)nc21,6%,.,.,.,.,?
COc1ccc(S(=O)(=O)N2CCCCC2)cc1NC(=O)c1ccc([N+](=O)[O-])o1,?,.,.,4%,.,3.2µM*
